Records with an inconclusive call do not appear. Entries that show only a call come without a potency. A number with no mark means an inactive call. Calls of active or inactive are those of the source. The call rests on the fitted dose curve; in most records, active means well fitted inhibition curve with a large enough effect; inconclusive means small, poorly fitted or top-dose-only effect; inactive means flat fitted curve, though single readings scatter.
Test: P-glycoprotein substrates identified in KB-8-5-11 adenocarcinoma cell line, qHTS therapeutic library screen (AID 1346987); further: nearly all actives have a fitted effect of over 65% in size
Conditions: KB-8-5-11 (P-gp overexpressing) viability, CellTiter-Glo, 72 h; series mostly up to 44.5 µM
Summary of the method: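 Steps: plate 500 KB-8-5-11 cells/well in DMEM + 10% FCS (colchicine removed); pin compounds in dose-response; incubate 72 h, 37 degree C, 5% CO2; add CellTiter-Glo, 5 min; read luminescence.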
Potency means the concentration at half of the fitted maximal effect.

Row | SMILES | Potency | activity change, negative = cytotoxicity
1 | COc1cc(N)c(Cl)cc1C(=O)NC[C@@H]1CCN2CCC[C@@H]12 | inactive | –
2 | COc1ccc([C@@]2(O)c3c(ccc4c3OC(C)(CCC=C(C)C)C=C4)NC(=O)[C@@H]2OC)cc1 (some centres not stated) | inactive | –
3 | COc1ccc(CCO[C@@H]2O[C@H](CO[C@@H]3OC[C@H](O)[C@H](O)[C@H]3O)[C@@H](O)[C@H](O)[C@H]2O)cc1 | inactive | –
4 | C=C(C(=O)OC)C1C(O)CC2(C)C(=O)CCC(O)(CO)C2C1O (configuration not stated) | inactive | –
5 | C[C@@H]1CCC2C(C)(C)[C@H](O)CC[C@]2(C)[C@@]12Cc1c(O)cc3c(c1O2)CNC3=O (some centres not stated) | inactive | –
6 | C[C@@H]1O[C@@H](O[C@H]2[C@H](O)[C@@H](O)[C@H](O[C@H]3[C@H](O[C@H]4CC[C@@]5(C)C(=CC[C@@H]6C5CC[C@]5(C)[C@@H]7[C@H](C[C@@H]65)O[C@]5(CC[C@@](C)(CO[C@@H]6O[C@H](CO)[C@@H](O)[C@H](O)[C@H]6O)O5)[C@H]7C)C4)O[C@H](CO)[C@@H](O)[C@@H]3O)O[C@@H]2CO)[C@H](O)[C@H](O)[C@H]1O (some centres not stated) | – | 4.84% [at 9.29 µM]
7 | C/C=C/C=C/C=C/C(=O)OC1C=C(C=O)C(O)(C(=O)O)C2(C)CCCC(C)(C)C12 (configuration not stated) | inactive | –
8 | CC1(C)CCC[C@@]2(C)C1[C@H](OC(=O)/C=C/C=C/C(=O)O)C=C1COC(=O)[C@@]12O (some centres not stated) | inactive | –
9 | COc1cc(C(=O)OC[C@H]2O[C@@H](Oc3ccccc3/C=C/C(=O)O)[C@H](O)[C@@H](O)[C@@H]2O)cc(OC)c1OC | inactive | –
10 | C[C@@]1(O)[C@H](O)[C@@H](CO)O[C@H]1n1ccc(N)nc1=O | inactive | –
11 | CC(C)CC1NC(=O)C2CC3(O)c4ccccc4NC3N2C1=O (configuration not stated) | inactive | –
12 | COc1ccc(C(=O)n2c(C)c(Cc3cccc(O[C@@H](C)C(=O)O)c3)c3cc(OC(F)(F)F)ccc32)cc1 | inactive | –
13 | CC(C)CCC(=O)CC1c2ccccc2C(=O)N1c1ccc2ccc(Cl)nc2n1 (configuration not stated) | inactive | –
14 | C[C@@H]1O[C@@H](O[C@H]2[C@H](O[C@H]3[C@H](O[C@H]4CC[C@@]5(C)C(CC[C@]6(C)C5CC=C5[C@@H]7CC(C)(C)C[C@@H](O)[C@]7(C)CC[C@]56C)[C@@]4(C)CO)O[C@H](C(=O)O)[C@@H](O)[C@@H]3O)OC[C@H](O)[C@@H]2O)[C@H](O)[C@H](O)[C@H]1O (some centres not stated) | – | 3.08% [at 9.29 µM]
15 | COC(=O)C1=COC(O[C@@H]2O[C@H](CO)[C@@H](O)[C@H](O)[C@H]2O)[C@H]2[C@@H]1[C@H](OC(=O)CCc1ccc(O)cc1)C[C@]2(C)O (some centres not stated) | inactive | –
16 | COc1ccc(CCO[C@@H]2CCCC[C@H]2N2CC[C@@H](O)C2)cc1OC | inactive | –
17 | CC[C@H]1OC(=O)[C@H](C)[C@@H](O[C@H]2C[C@@](C)(OC)[C@@H](O)[C@H](C)O2)[C@H](C)[C@@H](O[C@@H]2O[C@H](C)C[C@H](N(C)C)[C@H]2O)[C@](C)(O)C[C@@H](C)C(=O)[C@H](C)[C@H]2OC(=O)O[C@@]21C | inactive | –
18 | CC1=C(CO)C(=O)O[C@@H]([C@@H](C)[C@H]2CC[C@H]3[C@@H]4C[C@H]5O[C@]56[C@@H](O)C=CC(=O)[C@]6(C)[C@H]4CC[C@]23C)C1 | 2520 nM (active) | –
19 | C=C1C[C@]23C[C@H]1[C@@H](O)C[C@H]2[C@@]12C=C[C@H](O)[C@@](C)(C(=O)O1)[C@H]2[C@@H]3C(=O)O | inactive | –
20 | CC1(C)CC[C@]2(C(=O)O[C@@H]3O[C@H](CO)[C@@H](O)[C@H](O)[C@H]3O)CC[C@]3(C)C(=CCC4[C@@]5(C)C[C@@H](O)[C@H](O)C(C)(C)C5CC[C@]43C)C2[C@@H]1O (some centres not stated) | inactive | –
21 | O=S(=O)(c1ccccc1)c1cnc2c(N3CCNCC3)cccc2c1 | inactive | –
22 | CCNC(=O)C1OC(n2cnc3c(N)nc(NCCc4ccc(CCC(=O)O)cc4)nc32)C(O)C1O (configuration not stated) | inactive | –
23 | CC1=CC(=O)[C@]2(O[C@@H]3O[C@@H](C)[C@H](O)[C@@H](O)[C@H]3OC(=O)/C=C/c3ccccc3)C=CO[C@@H](O[C@@H]3O[C@H](CO)[C@@H](O)[C@H](O)[C@H]3O)[C@H]12 | inactive | –
24 | CC1=CC(=O)C2C(C)(C)CCC[C@]2(C)[C@H]1CO (some centres not stated) | inactive | –
25 | C=C1CCC2C(C)(C)CCC[C@]2(C)[C@H]1C/C=C(\CO)C(=O)C(=O)O (some centres not stated) | inactive | –
26 | O=C1NC(Cc2ccccc2)C(=O)N2CCCC12 (configuration not stated) | inactive | –
27 | COc1ccc(C2=N[C@@H](c3ccc(Cl)cc3)[C@@H](c3ccc(Cl)cc3)N2C(=O)N2CCNC(=O)C2)c(OC(C)C)c1 | inactive | –

From PubChem BioAssay (NCATS)
